Assay results reported in PubChem BioAssay (EPA / NIEHS).
Results filed as inconclusive are left out. Active and inactive are the calls of the source. The calls were made as follows, unless noted: active = hit-call score of the fitted dose curve at least 0.9, where 1 is the maximum; inactive = score below 0.9.

Tests used:
[1] = read-out: sulfotransferase 2A1 (SULT2A1), SULT2A1 (gene 6822); experiment: LTEA_HepaRG_SULT2A1: Life Technologies and Expression Analysis (LTEA) Assay for sulfotransferase 2A1 (SULT2A1) using HepaRG (AID 2283531); settings: mRNA level, 48 h; actives raise or lower the signal
Method in brief: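 HepaRG, 48 h chemical exposure, 8-pt half-log curve from 100 uM in 0.5% DMSO, duplicates. Readout: TaqMan qRT-PCR of SULT2A1 mRNA, housekeeping-normalized. Bidirectional fit vs DMSO baseline.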

[2] = read-out: Transforming Growth Factor (TGFA), TGFA (gene 7039); experiment: LTEA_HepaRG_TGFA: Life Technologies and Expression Analysis (LTEA) Assay for Transforming Growth Factor (TGFA) using HepaRG (AID 2283532); settings: mRNA level, 48 h; actives raise or lower the signal
Method in brief: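 Gene expression of TGFA was quantified by qRT-PCR after human HepaRG cells were treated for 48 h with test chemicals (eight concentrations, highest 100 uM, 0.5% DMSO). Activity in either direction was fitted relative to DMSO.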

[3] = read-out: Transforming Growth Factor (TGFB1), TGFB1 (gene 7040); experiment: LTEA_HepaRG_TGFB1: Life Technologies and Expression Analysis (LTEA) Assay for Transforming Growth Factor (TGFB1) Transporter using HepaRG (AID 2283533); settings: mRNA level, 48 h; actives raise or lower the signal
Method in brief: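 qRT-PCR readout of TGFB1 transcript in HepaRG lysates, normalized to three housekeeping genes; gain or loss of signal fitted relative to 0.5% DMSO vehicle. Exposure: 48 h, 8-point curve from 100 uM, duplicate wells.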

TIMP1, TIMP1 (gene 7076) = experiment: LTEA_HepaRG_TIMP1: Life Technologies and Expression Analysis (LTEA) Assay for TIMP1 using HepaRG (AID 2283534); settings: mRNA level, 48 h; actives raise or lower the signal;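 also: TaqMan qRT-PCR signal normalized to ACTB GAPDH and POLR2A housekeeping genes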
Method in brief: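 HepaRG, 48 h exposure, 8-pt half-log series from 100 uM in 0.5% DMSO, duplicates; TIMP1 transcript by Fluidigm qRT-PCR, housekeeping-normalized; bidirectional curve fit vs DMSO baseline.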

[4] = read-out: Tumor necrosis factor receptor 1 (TNFRSF1A), TNFRSF1A (gene 7132); experiment: LTEA_HepaRG_TNFRSF1A: Life Technologies and Expression Analysis (LTEA) Assay for Tumor necrosis factor receptor 1 (TNFRSF1A) using HepaRG (AID 2283535); settings: mRNA level, 48 h; actives raise or lower the signal
Method in brief: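 HepaRG, 48 h plating then 48 h chemical exposure, serum-free induction media; 8-pt CRC from 100 uM, half-log, 0.5% DMSO vehicle, duplicates. Readout: TaqMan qRT-PCR (Fluidigm), housekeeping-gene normalized; bidirectional fit vs DMSO.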

[5] = read-out: Thyroid Hormone Responsive (THRSP), THRSP (gene 7069); experiment: LTEA_HepaRG_THRSP: Life Technologies and Expression Analysis (LTEA) Assay for Thyroid Hormone Responsive (THRSP) using HepaRG (AID 2283536); settings: mRNA level, 48 h; actives raise or lower the signal
Method in brief: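 Cell model: human HepaRG, approx. 100,000 cells/well, 0.5% DMSO vehicle. Exposure lasts 48 h; phenobarbital 1 mM serves as induction positive control. Gene expression is measured by qRT-PCR against three endogenous control genes.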

[6] = read-out: Cellular tumor antigen p53 (Homo sapiens) (UniProt P04637); experiment: LTEA_HepaRG_TP53: Life Technologies and Expression Analysis (LTEA) Assay for Tumor Protein P53 (TP53) using HepaRG (AID 2283537); settings: mRNA level, 48 h; actives raise or lower the signal
Method in brief: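 TP53 transcript measured by qRT-PCR, normalized to three housekeeping genes, after 48 h treatment of human HepaRG cultures with chemicals from 100 uM downward in half-log steps (0.5% DMSO vehicle, serum-free induction medium). Up- or down-regulation fitted against DMSO.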

[7] = read-out: UDP glucuronosyltransferase (UGT1A1), UGT1A1 (gene 54658); experiment: LTEA_HepaRG_UGT1A1: Life Technologies and Expression Analysis (LTEA) Assay for UDP glucuronosyltransferase (UGT1A1) using HepaRG (AID 2283538); settings: mRNA level, 48 h; actives raise or lower the signal
Method in brief: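 HepaRG, 48 h chemical exposure (top 100 uM, half-log 8-pt, 0.5% DMSO vehicle), duplicate wells; qRT-PCR (TaqMan, Fluidigm array) for UGT1A1 mRNA, housekeeping-normalized; bidirectional curve fit vs DMSO baseline.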

[8] = read-out: UDP glucuronosyltransferase (UGT1A6), UGT1A6 (gene 54578); experiment: LTEA_HepaRG_UGT1A6: Life Technologies and Expression Analysis (LTEA) Assay for UDP glucuronosyltransferase (UGT1A6) using HepaRG (AID 2283539); settings: mRNA level, 48 h; actives raise or lower the signal
Method in brief: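 qRT-PCR readout of UGT1A6 mRNA (normalized to ACTB/GAPDH/POLR2A) in differentiated HepaRG cells after 48 h chemical exposure; 8 concentrations, top 100 uM, half-log steps, 0.5% DMSO. Bidirectional curve fit relative to DMSO baseline.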

[9] = read-out: X-box binding protein 1 (XBP1), XBP1 (gene 7494); experiment: LTEA_HepaRG_XBP1: Life Technologies and Expression Analysis (LTEA) Assay for X-box binding protein 1 (XBP1) using HepaRG (AID 2283540); settings: mRNA level, 48 h; actives raise or lower the signal
Method in brief: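 HepaRG, 48 h exposure, 8-pt half-log CRC top 100 uM, 0.5% DMSO vehicle, duplicates. Readout: TaqMan qRT-PCR of XBP1 mRNA, housekeeping-normalised (ACTB/GAPDH/POLR2A); bidirectional fit vs DMSO baseline.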

[10] = LTEA_HepaRG_LDH_cytotoxicity: Cytotoxicity Assessment in the Life Technologies and Expression Analysis (LTEA) Assay (AID 2283563; active = hit-call score of the fitted dose curve at least 0.9, where 1 is the maximum)
Method in brief: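 HepaRG (human liver line), 48 h exposure, 8-pt half-log series from 100 uM, 0.5% DMSO vehicle, duplicates. Read-out: LDH in spent medium. Positive-direction fit vs DMSO baseline.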

[11] = Tanguay_ZF_120hpf_MORT_legacy: (Legacy) Oregon State University Tanguay Lab 120 Hour Post-fertilization zebrafish Assay for Mortality (AID 2283633; active = hit-call score of the fitted dose curve at least 0.9, where 1 is the maximum)
Method in brief: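 Brightfield scoring of embryo death (binary) at 24 and 120 hpf; static exposure 6–120 hpf, 28C, sealed and foil-covered. Pronase-dechorionated 5D wild-type larvae, single embryo per well. DMSO 0.64% v/v; trimethyltin chloride 5uM positive control.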

[12] = Tanguay_ZF_120hpf_YSE_legacy: (Legacy) Oregon State University Tanguay Lab 120 Hour Post-fertilization zebrafish Assay for Yolk Sac Edema (AID 2283634; active = hit-call score of the fitted dose curve at least 0.9, where 1 is the maximum)
Method in brief: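 Binary brightfield scoring of yolk sac edema at 120 hpf; DMSO baseline, gain-of-signal fitting. Dechorionated 5D larvae, one per well, static exposure 6–120 hpf, 28C, 0.64% DMSO. Dead embryos not scored.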

[13] = Tanguay_ZF_120hpf_EYE_legacy: (Legacy) Oregon State University Tanguay Lab 120 Hour Post-fertilization zebrafish Assay for Eye Malformation (AID 2283636; active = hit-call score of the fitted dose curve at least 0.9, where 1 is the maximum;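 also: binary presence or absence of eye malformation scored by brightfield in 120 hpf larvae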)
Method in brief: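 Static waterborne exposure of dechorionated zebrafish embryos (strain Tropical 5D), 6 to 120 hpf, sealed plates at 28C, 0.64% DMSO vehicle. Eye malformation is scored as a binary endpoint, with gain of signal analysed relative to DMSO.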

[14] = Tanguay_ZF_120hpf_SNOU_legacy: (Legacy) Oregon State University Tanguay Lab 120 Hour Post-fertilization zebrafish Assay for Snout Malformation (AID 2283637; active = hit-call score of the fitted dose curve at least 0.9, where 1 is the maximum)
Method in brief: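 Dechorionated zebrafish, individually housed from 6 hpf in covered, sealed wells at 28C with 0.64% DMSO vehicle, were examined at 120 hpf for snout malformation. Responses were binary and analysed positive-direction relative to DMSO.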

[15] = Tanguay_ZF_120hpf_JAW_legacy: (Legacy) Oregon State University Tanguay Lab 120 Hour Post-fertilization zebrafish Assay for Jaw Malformation (AID 2283638; active = hit-call score of the fitted dose curve at least 0.9, where 1 is the maximum)
Method in brief: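 Binary jaw-malformation calls at 120 hpf by brightfield imaging; DMSO (0.64% v/v) = baseline. Embryos: 5D wild-type, pronase-dechorionated, one per well from 6 hpf, static exposure, 28C, sealed, dark.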

[16] = Tanguay_ZF_120hpf_OTIC_legacy: (Legacy) Oregon State University Tanguay Lab 120 Hour Post-fertilization zebrafish Assay for Otic Vesicle Malformation (AID 2283639; active = hit-call score of the fitted dose curve at least 0.9, where 1 is the maximum)
Method in brief: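 Brightfield scoring at 120 hpf, binary present/absent; DMSO negative control, 5uM trimethyltin chloride positive control. Static exposure at 28C, final DMSO 0.64% (vol/vol). Dead embryos not scored for malformation.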

[17] = Tanguay_ZF_120hpf_PE_legacy: (Legacy) Oregon State University Tanguay Lab 120 Hour Post-fertilization zebrafish Assay for Pericardial Edema (AID 2283640; active = hit-call score of the fitted dose curve at least 0.9, where 1 is the maximum)
Method in brief: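 Static waterborne exposure, 5D wild-type embryos, 28C, to 120 hpf; final DMSO 0.64% (vol/vol). Binary PE call at 120 hpf by brightfield; fitted upward vs DMSO baseline. 5uM trimethyltin chloride as positive control.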

[18] = Tanguay_ZF_120hpf_BRAI_legacy: (Legacy) Oregon State University Tanguay Lab 120 Hour Post-fertilization zebrafish Assay for Brain Malformation (AID 2283641; active = hit-call score of the fitted dose curve at least 0.9, where 1 is the maximum)
Method in brief: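 Read-out: binary brain morphology call at 120 hpf (brightfield), fitted in gain-of-signal direction vs DMSO. Wild-type Tropical 5D embryos, static exposure, 28C, 0.64% DMSO final; 5uM trimethyltin chloride as positive control.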

[19] = Tanguay_ZF_120hpf_SOMI_legacy: (Legacy) Oregon State University Tanguay Lab 120 Hour Post-fertilization zebrafish Assay for Somite Malformation (AID 2283647; active = hit-call score of the fitted dose curve at least 0.9, where 1 is the maximum)
Method in brief: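 Binary brightfield scoring of somite defects at 120 hpf in 5D wild-type larvae; one dechorionated embryo per well, static exposure from 6 hpf, 28C, sealed and dark. Final DMSO 0.64%; trimethyltin chloride 5uM positive control.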

Measured: outcome

Cellular tumor antigen p53 (Homo sapiens), sequence (P04637 whole entry, looked up): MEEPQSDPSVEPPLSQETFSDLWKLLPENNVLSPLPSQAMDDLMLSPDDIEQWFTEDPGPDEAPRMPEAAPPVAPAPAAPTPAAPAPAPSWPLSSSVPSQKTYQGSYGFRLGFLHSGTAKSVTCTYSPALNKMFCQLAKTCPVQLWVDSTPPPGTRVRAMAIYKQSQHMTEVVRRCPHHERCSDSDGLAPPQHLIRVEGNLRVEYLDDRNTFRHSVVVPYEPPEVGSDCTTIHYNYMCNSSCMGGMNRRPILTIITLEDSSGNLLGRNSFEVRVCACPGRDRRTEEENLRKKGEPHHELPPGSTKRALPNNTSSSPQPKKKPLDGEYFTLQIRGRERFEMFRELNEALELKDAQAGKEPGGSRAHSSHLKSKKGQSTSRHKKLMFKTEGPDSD

CCC(C)=NO
inactive: all assays above
